Screening results as filed in PubChem.
The entries come from a sample that favours hits as a whole.
a7 integrin act – integrin-mediated muscular dystrophy alleviation activation; Potency, µM (titrated, usually from 38.3 µM), inactives show at the top dose activation, usual class: activators; 350,000 compounds, 0.064% hits; alpha7betagal myoblasts, beta-gal FDG fluorescence, 48 h;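 also: 100% = response of the positive control SU9516; nearly all actives have a fitted effect of over 60% in size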
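Alpha7betagal+/- myoblasts (passage 13) were plated 16-24 hr, then exposed to compounds (1:260 dilution of DMSO stock) for 48 hours at 37C. After MPER lysis, β-galactosidase reporter activity was read as FDG fluorescence (ex 480/em 540) after 30 minutes.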
Eya2 phos inh – inhibitors of human Eya2 phosphatase activity | AID 488837 | O00167 | 330,000 compounds, 0.006% hits | Potency, µM (highest dose often 76.9 µM), inactives show at the highest dose activity, negative = inhibition, most hits filed as inhibitors | recombinant Eya2, OMFP fluorescence dephosphorylation (OMFP is methylfluorescein phosphate); also: % is scaled to controls: 0 for no effect and ±100 for the full control effect
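Eya2 (0.2 uM) preincubated 10 min at ambient with compound, then OMFP substrate added at 50 uM; 10 min reaction in 50 mM HEPES pH 7.5, 50 mM NaCl, 5 uM MgCl2, 0.05% BSA, 1 mM DTT. Fluorescence read at Ex 485/Em 525 nm.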
Mm-Cpn inhibitor – blocks the Methanococcus maripaludis chaperonin Mm-Cpn | purified Mm-Cpn ATPase, ADP Transcreener TR-FRET | Potency, µM (series often up to 76.9 µM), for inactives: at the highest dose activity, negative = inhibition, most hits filed as inhibitors | 330,000 compounds, 0.031% hits | AID 504842; also: % is scaled to controls: 0 for no effect and ±100 for the full control effect; nearly all actives have a fitted effect of over 80% in size
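Inhibition of chaperonin ATP hydrolysis is measured as reduced ADP production, detected by competitive TR-FRET in which signal falls with ADP. Final enzyme 25 nM and ATP 10 uM, reacted 30 min at 37°C.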
p53 reactivation – restores transcriptional activity of mutant p53; H1299 p53-A138V BP100-luciferase reporter, luminescence, 24 h; Potency, µM (titrated, usually from 92.2 µM), for the others: top-dose activity change, positive = activation, actives largely listed as activators; 320,000 compounds, 0.063% hits; also: % of control where 0% means no effect; nearly all actives have a fitted effect of over 45% in size
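p53-null H1299 cells stably carrying temperature-sensitive p53-A138V and a BP100-luciferase reporter were pinned with compounds (4-point, 1:5 series) and held 24 hrs at 37 deg C. Luminescence was read 10 min after detection reagent.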
USP2a block – inhibitors of human ubiquitin-specific protease USP2a | O75604 | USP2 core, Ub-CHOP2 coupled fluorogenic reporter, 485/531 | Potency, µM (titrated, usually from 38.3 µM), for inactives: top-dose activity change, negative = inhibition, hits mostly inhibitors | 330,000 compounds, 0.01% hits | AID 463254;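 also: plate controls were DMSO wells for no effect and full inhibition by NEM control for full effect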
Target sequence (O75604 whole entry, looked up): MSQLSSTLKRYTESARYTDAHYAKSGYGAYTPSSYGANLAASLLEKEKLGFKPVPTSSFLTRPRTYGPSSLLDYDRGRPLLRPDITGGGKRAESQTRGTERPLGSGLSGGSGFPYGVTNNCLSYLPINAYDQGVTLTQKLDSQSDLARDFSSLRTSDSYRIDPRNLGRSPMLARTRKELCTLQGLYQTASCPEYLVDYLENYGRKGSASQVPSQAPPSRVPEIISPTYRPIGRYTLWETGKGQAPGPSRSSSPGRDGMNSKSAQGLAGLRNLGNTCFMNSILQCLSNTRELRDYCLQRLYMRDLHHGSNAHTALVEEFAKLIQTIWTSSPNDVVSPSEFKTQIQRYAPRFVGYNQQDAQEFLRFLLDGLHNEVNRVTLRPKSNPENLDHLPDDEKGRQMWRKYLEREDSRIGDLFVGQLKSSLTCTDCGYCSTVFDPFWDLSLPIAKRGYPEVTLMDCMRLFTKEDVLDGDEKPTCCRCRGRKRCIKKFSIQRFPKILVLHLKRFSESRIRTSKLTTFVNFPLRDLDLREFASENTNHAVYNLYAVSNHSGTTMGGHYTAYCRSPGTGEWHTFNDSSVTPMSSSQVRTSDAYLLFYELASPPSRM
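Cell-free coupled assay: 10nM USP2 core preincubated 30min RT with compound in Tris-HCl pH 8.0/CaCl2/CHAPS buffer, then 25nM Ub-CHOP2 and 25nM reporter substrate; fluorescence (Ex 485/Em 531) read after 60min RT, normalized to NEM inhibition, concentration-response curves fitted.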
ClpP mod – qHTS Assay for Activators of ClpP. 340,000 compounds, 1.9% hits. AID 651965, 2013. ATP-dependent Clp protease proteolytic subunit (Bacillus subtilis (strain 168)), P80244. Potency, µM (titrated, usually from 57.5 µM), for the others: at the top dose activity change, negative = active. purified B. subtilis ClpP, FRET peptide cleavage, 20 min; active = well fitted falling curve with a large enough effect; inconclusive = small, poorly fitted or top-dose-only effect; inactive = no such curve, though single readings can be large or run the other way; also: the source files actives as falling curves though it sought activators and does not explain the sign; nearly all actives have a fitted effect of over 65% in size
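FRET quenching reversal measured ClpP activation: 10 microg/mL B. subtilis ClpP at pH 8 with the FRET-FV decapeptide, read at 430 nm after 320 nm excitation. The 20-min minus 0-min signal was scaled between DMSO/no-enzyme wells and ADEP (5.8 microM final).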
The depositor's hits bear a star; ? = inconclusive; nt = no result shown; ! = not active in a repeat; [ ] = remark or other dose. Unless noted, calls follow the shape of the dose curve; as a rule, active = well fitted curve in the direction sought with a large enough effect; inconclusive = small, poorly fitted or top-dose-only effect, or another doubt; inactive = no such curve, though single readings can be large; an effect the other way counts as inactive or inconclusive. Potency is read from the fitted curve at half-maximal effect.

SMILES	a7 integrin act	Eya2 phos inh	Mm-Cpn inhibitor	p53 reactivation	USP2a block	ClpP mod
O=C(CC1(c2ccc(Cl)cc2)C2CC3CC(C2)CC1C3)NCCO (centres undefined)	-8%	-1%	0%	-1%	0%	13µM*
C=C1C=C(C(F)(F)F)n2ncc(C(=O)NCc3ccc(F)cc3)c2N1	nt	nt	nt	nt	nt	-3%
CCc1nnc(NC(=O)c2ccc(NS(=O)(=O)c3ccccc3)cc2)s1	-19%	0%	0%	-3%	2%	28µM*!
CCOC(=O)c1cc2c(ccc3ccccc32)oc1=O	5%	-4%	-3%	17%	0%	5%
CCCNC(=O)N1CCN(c2nc(C(C)C)c3c(c2C#N)CC(C)(C)OC3)CC1	-6%	19%	1%	-4%	-2%	5%
O/N=C(/CBr)c1ccc2ccccc2c1	nt	nt	nt	nt	nt	-21%
CC1CCCCC1NC(=O)COC(=O)COc1ccccc1Cl (centres undefined)	5%	1%	2%	0%	0%	1%
CC(=O)N1CCC2(CC1)CC(=O)c1cc(OCC(=O)NCc3ccc(C)cc3)ccc1O2	-21%	-2%	-2%	6%	1%	28µM*
N#Cc1c(-c2cccc(Cl)c2)[nH]c(=S)[nH]c1=O	-16%	-3%	1%	13%	-3%	nt
CCC(=O)N1N=C(c2ccccc2)CC1c1ccccc1 (centres undefined)	25%	10%	-2%	-1%	4%	0%
O=C(C[n+]1ccccc1Br)c1ccc(F)cc1	nt	nt	nt	nt	nt	-4%
COc1cccc(OCc2cc(C3Nc4ccccc4C(=O)N3c3ccccc3)ccc2OC)c1 (centres undefined)	nt	nt	nt	nt	nt	4%
COC(=O)C[C@H]1c2cc(C(F)(F)F)ccc2S(=O)(=O)N1C(C)C	nt	nt	nt	nt	nt	3%
Cc1ccc2nc(NC(=O)Cc3cccs3)sc2c1	0%	12%	0%	21%	1%	0%
Cc1ccc(S(=O)(=O)Nc2nc3ccccc3nc2NCc2ccco2)cc1C	-24%	14%	-4%	11%	0%	28µM*
C[C@@H]1[C@H](c2ccccc2)OCCS(=O)(=O)N1Cc1ccc(Cl)cc1	nt	nt	nt	nt	nt	1%
N#Cc1c(N2CCN(C(=O)c3ccccc3Cl)CC2)nc(-c2ccccc2)c2c1CCCC2	2%	-11%	-1%	11%	-1%	5%
O=C(CSc1n[nH]c(-c2ccc(S(=O)(=O)N3CCCCC3)cc2)n1)Nc1nccs1	5%	-32%	1%	12%	0%	28µM*
COC(=O)c1[nH]c2cccc(OC)c2c1NC(=O)CCN1CCSCC1	-7%	-6%	-6%	-3%	2%	nt
O=C(Nc1ccc(Cl)c(S(=O)(=O)N2CCCCC2)c1)C1=COCCO1	12%	-4%	-1%	3%	-7%	14µM*
COC(=O)c1ccc2c(c1)C(=O)/C(=C/c1ccc(C)cc1)O2	-3%	4%	-4%	10%	4%	28µM*
COC(=O)c1cccc(S(=O)(=O)N(Cc2ccco2)Cc2cc3cc(OC)c(OC)cc3[nH]c2=O)c1	-7%	-4%	1%	1%	0%	28µM*
Cc1ccc2cc(-c3noc(C(C)(C)C)n3)c(=O)[nH]c2c1	31%	-9%	1%	19%	-5%	28µM*
CC1(c2ccncc2)Nc2ccccc2-c2nc3ccccc3n21 (centres undefined)	-14%[7.66 µM]	-2%	-4%	6%	-2%	28µM*
CC(=O)c1cc(-c2ccccc2)n(CC(=O)N2CCC(C)CC2)c1C	-3%	-15%	0%	-13%	3%	-1%
SMILES	a7 integrin act	Eya2 phos inh	Mm-Cpn inhibitor	p53 reactivation	USP2a block	ClpP mod
COc1ccc2nc(C)c3c(c2c1)OC(C)C3 (centres undefined)	6%	7%	-2%	-4%	-2%	?
CCOc1ccc(CC(=O)NCCc2sc3nc(-c4ccc(F)cc4)nn3c2C)cc1	nt	nt	nt	nt	nt	-2%
c1ccc(COc2ccc(OCCCCN3CCCC3)cc2)cc1	0%	-1%	-2%	11µM*	1%	-1%
O=c1c2[nH]c3ccccc3c2ncn1CCN1CCCCC1	-22%	-2%	1%	6%	0%	25µM*
Cc1ccc2[nH]c(=O)c(CN(Cc3cccnc3)Cc3nnnn3CC3CCCO3)cc2c1 (centres undefined)	-27%	2%	-1%	-5%	-2%	-25%
CCOc1ccc(S(=O)(=O)NCc2ccc(F)cc2)c2cccnc12	12%	7%	-2%	-6%	-3%	25µM*
CCOC(=O)C1=CN(C)C=C(C(=O)OCC)C1c1ccsc1	1%	8%	-4%	-21%	4%	8.9µM*
COc1cc(/C=C/c2nc3ccccc3nc2/C=C/c2cc(OC)c(OC)c(OC)c2)cc(OC)c1OC	nt	nt	nt	nt	nt	-1%
CN(C)S(=O)(=O)c1cccc(NC(=O)c2ccccc2OCc2ccc(F)cc2)c1	19%	10%	-8%	2%	3%	20µM*
Cc1nc(N2CCOCC2)c2cc(-c3ccccc3)sc2n1	22%	0%[15.4 µM]	-4%	0%	0%	32µM*
CCc1ccc(-n2c(=O)c3c4c(sc3n(CC(=O)N3CCCCC3CC)c2=O)CCC4)cc1 (centres undefined)	nt	nt	nt	nt	nt	1%
O=C(Nc1ccccc1-c1nc2ccccc2[nH]1)c1ccc(S(=O)(=O)N2CCCCC2)cc1	7%	14%	1%	10%	3%	?
COc1ccc(OCc2ccc(-c3nc(C#N)c(N4CCN(C)CC4)o3)o2)cc1	nt	nt	nt	nt	nt	28µM*
CCc1ccc2[nH]c(=O)c(CN(Cc3ccccc3)Cc3nnnn3Cc3ccccc3)cc2c1	nt	nt	nt	nt	nt	25µM*
O=C(COC(=O)c1ccccc1NCCO)NCCC1=CCCCC1	-17%	27%	0%	11%	2%	25µM*
CCOc1ccc(NC(=O)C2Cc3ccccc3N2C(=O)c2ccccc2)cc1 (centres undefined)	nt	nt	nt	nt	nt	7%
Cn1c(NCCO)nc2c1c(=O)n(Cc1cccc(F)c1)c(=O)n2C	nt	nt	nt	nt	nt	1%
COc1ccc(-n2cc(-c3ccccc3)[nH]c2=S)cc1	14%	-6%	?	?	3%	14µM*
CN(C)c1ccc(/C=N/NC(=O)COc2ccccc2)cc1	36%	9%	-1%	1%	-4%	nt
O=C(NNC(=O)c1ccc2c(c1)OCO2)NC12CC3CC(CC(C3)C1)C2	-12%	8%	0%	-10%	1%	-2%
COc1cc(OC)cc(-c2cc3ccccc3c(=O)o2)c1	-36%	-6%	-7%	12%	4%	28µM*
